Growth data for 13 compounds are collected here from PubChem BioAssay (NCI).

Test systems include SK-MEL-2 melanoma; EKVX NSCLC; SN12C renal; UO-31 renal; TK-10 renal; CAKI-1 renal; A498 renal; CCRF-CEM leukemia; MOLT-4 leukemia; ACHN renal.
Assay in all cases: NCI-60 one-dose screen, 48 h (100 = growth as untreated, 0 = no growth, -100 = all killed)
Holding throughout (details): 10 µM unless noted

SMILES strings stand for the structures. About 83,000 compounds went through this panel and 20% of them were active in at least one assay; those are over-represented in the sample as a whole.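 Compound tested at a single concentration for 48 hours in 96-well plates; a percent growth value below 10 was scored as active.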 Values without a mark were called inactive. The source made the active and inactive calls.

As to `CC(C)COc1nc2c(c(=O)n(C)c(=O)n2C)n1C`, the growth in the assay on SK-MEL-2 melanoma was 36.1%; with EKVX NSCLC it was 95.1%; in the assay on SN12C renal, 99.8%; in the assay with UO-31 renal it was 94.7%; in the assay on TK-10 renal, 105%; with CAKI-1 renal, 107%. For the same compound, the growth with A498 renal was 84.7%; with CCRF-CEM leukemia it was 97.5%; in the assay on MOLT-4 leukemia, 93.3%.
Consider `Oc1c(Br)cc(Br)c2ccc(Cn3cc(-c4ccc(C(F)(F)F)cc4)nn3)nc12`, for which the growth is 90.9% in the assay with SK-MEL-2 melanoma; 83.6% with EKVX NSCLC; 71% in the assay with SN12C renal; 63.5% in the assay with UO-31 renal; 99.1% in the assay with TK-10 renal; 13.2% in the assay with CAKI-1 renal. In addition, the results for the growth with A498 renal, in the assay with CCRF-CEM leukemia and in the assay on MOLT-4 leukemia were 96.8%, 2.97% (active) and 11.3%, respectively.
Turning to `CCNCCNc1cc(C2CCCCC2)c(C#N)c2nc3ccccc3n12`, the growth in the assay with SK-MEL-2 melanoma is 23.2%; in the assay on EKVX NSCLC it was 36%; in the assay on SN12C renal, 12.8%; with UO-31 renal, -41% (active); with TK-10 renal it was 27.2%; with CAKI-1 renal, 25.1%. For the same compound, the values for the growth with A498 renal, in the assay on CCRF-CEM leukemia and with MOLT-4 leukemia were -25.1% (active), -28.6% (active) and -7.01% (active), respectively.
`Nc1cc(C(=O)NC[C@H]2CN(c3ccc(N4CCC(C(=O)O)CC4)cc3)C(=O)O2)ccc1Cl`: the growth is 115% in the assay on SK-MEL-2 melanoma; 95.3% with EKVX NSCLC; 98.8% in the assay with SN12C renal; 80.4% with UO-31 renal; 104% in the assay with TK-10 renal; 87.7% in the assay on CAKI-1 renal. Also, the growth was 95.8% in the assay on A498 renal, 104% in the assay with CCRF-CEM leukemia and 99.4% in the assay on MOLT-4 leukemia.
In the case of `Clc1ccc2c(NC3CCC(N4CCOCC4)CC3)ccnc2c1` (configuration not stated), the growth in the assay with SK-MEL-2 melanoma was 113%; with EKVX NSCLC, 72.6%; in the assay on SN12C renal it was 90.5%; with UO-31 renal, 75.3%; in the assay on TK-10 renal, 80.8%; in the assay on CAKI-1 renal it was 75.1%. In addition, the growth was 75.5% in the assay on A498 renal, 85.5% in the assay with CCRF-CEM leukemia and 74.4% in the assay with MOLT-4 leukemia.
Regarding `CCOCCNC1=C(Cl)C(=O)c2ccccc2C1=O`, the growth in the assay on SK-MEL-2 melanoma is 92.3%; in the assay on EKVX NSCLC, 106%; in the assay on SN12C renal it was 100%; in the assay with UO-31 renal, 105%; in the assay on TK-10 renal it was 125%; in the assay on CAKI-1 renal, 115%. For the same compound, the growth was 94.4% with A498 renal, 102% in the assay on CCRF-CEM leukemia and 89.2% in the assay with MOLT-4 leukemia.
Take `O=C(Nc1nc2ccccc2s1)c1ccc(F)cc1`: the growth was 114% with SK-MEL-2 melanoma; 77.8% with EKVX NSCLC; 108% in the assay on SN12C renal; 89.1% in the assay with UO-31 renal; 125% in the assay with TK-10 renal; 62.9% in the assay on CAKI-1 renal. Besides, the growth with A498 renal was 89.8%; in the assay with CCRF-CEM leukemia, 101%; in the assay on MOLT-4 leukemia, 100%.
Consider `O=C1Nc2ccccc2/C1=C/c1cccn1CCCCn1c2ccccc2c(=O)c2ccccc21`, for which the growth was 84% in the assay with SK-MEL-2 melanoma; 86.1% with EKVX NSCLC; 97.9% in the assay on SN12C renal; 49.7% in the assay with UO-31 renal; 104% in the assay with TK-10 renal; 69.5% with CAKI-1 renal. The figures for the growth in the assay on A498 renal, in the assay on CCRF-CEM leukemia and in the assay on MOLT-4 leukemia were 109%, 52.8% and 47.7%, respectively.
In the case of `O=C(CN1CCCCC1)Nc1nc(-c2cc3ccccc3oc2=O)cs1`, the growth is 112% with SK-MEL-2 melanoma; 96.1% with EKVX NSCLC; 96.1% in the assay on SN12C renal; 82.9% in the assay on UO-31 renal; 138% in the assay on TK-10 renal; 95.9% in the assay on CAKI-1 renal. Further, the growth with A498 renal is 97.3%; with CCRF-CEM leukemia it was 102%; in the assay on MOLT-4 leukemia, 98.9%.
Regarding `CCOC(=O)C1=C(c2ccccc2)N=C2SC=C(c3ccc(Cl)cc3)N2C1c1ccc(Br)cc1` (configuration not stated), the growth in the assay on SK-MEL-2 melanoma was 96.4%; with EKVX NSCLC, 73.9%; in the assay on SN12C renal, 84.5%; in the assay on UO-31 renal, 73.2%; in the assay on TK-10 renal, 103%; in the assay on CAKI-1 renal it was 61.3%. Further, the figures for the growth in the assay with A498 renal, in the assay on CCRF-CEM leukemia and in the assay on MOLT-4 leukemia were 46.7%, 78.4% and 39%, respectively.
Turning to `O=C(O)CCCN1C(=O)/C(=C/c2cn(-c3ccccc3)nc2-c2ccc([N+](=O)[O-])cc2)SC1=S`, the growth was 77.6% with SK-MEL-2 melanoma; 67% in the assay on EKVX NSCLC; 50% in the assay with SN12C renal; 40.2% with UO-31 renal; 78.2% in the assay with TK-10 renal; 65.1% in the assay on CAKI-1 renal. Besides, the growth in the assay on A498 renal is 88.2%; in the assay on CCRF-CEM leukemia, 27.6%; with MOLT-4 leukemia, 54.5%.
Consider `Nc1c(C(=O)Nc2ccccc2F)sc2nc3c(cc12)CCCC3`, for which the growth in the assay on SK-MEL-2 melanoma was 43.7%; in the assay with EKVX NSCLC, 41.2%; in the assay with SN12C renal, 40%; with UO-31 renal it was 46.9%; in the assay with TK-10 renal, 60.9%; in the assay on ACHN renal, 50.7%. Besides, the growth is 57.4% in the assay on CAKI-1 renal, -0.37% (active) in the assay on A498 renal and 27% in the assay on MOLT-4 leukemia.
With `O=C1NC(=O)C(Cc2ccc(OCc3ccc(-c4ccc(Cl)cc4Cl)cc3)cc2)S1` (configuration not stated), the growth in the assay with SK-MEL-2 melanoma was 49.8%; in the assay with EKVX NSCLC, 37.8%; in the assay with SN12C renal, 59.5%; with UO-31 renal it was 34.1%; in the assay on TK-10 renal, 72.9%; in the assay with CAKI-1 renal, 32.7%. The growth is 83.4% in the assay with A498 renal, 42.2% in the assay with CCRF-CEM leukemia and 17% in the assay on MOLT-4 leukemia.
